# What was measured:
# Experiment in all cases: yeast three-hybrid, YBZ-1, SC-Leu-His + 0.5 mM 3-AT, 4 days
# Conditions in all cases: tags: N-Gal4 AD-HA kept; label: inside an RPR1-promoter hybrid RNA with tandem MS2 sites; ssRNA
# PUM1 PUF domain R5-RRW = PUM1 PUF domain R5-RRW (Homo sapiens, UniProt Q14671 828-1176, C1007R;Q1011W)
# Method in brief: (§1)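 The interaction score is the logarithmic change in variant frequency from input to selection. It uses log2, with a pseudocount of 1 for absent variants, and frequencies came from PCR-amplified, Illumina-sequenced repeat regions. The libraries were Pumilio-1 PUF domains randomized at the three base-contacting residues per repeat, co-expressed with matching RNA elements in strain YBZ-1 (LexA–MS2 coat fusion, HIS3 reporter). Plating lasted four days on SC-Leu (input) or SC-Leu-His + 0.5 mM 3-AT (selection).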
# PUM1 PUF domain R5-QIR = PUM1 PUF domain R5-QIR (Homo sapiens, UniProt Q14671 828-1176, C1007Q;R1008I;Q1011R)
# Method in brief: as §1
# PUM1 PUF domain R2-LYL = PUM1 PUF domain R2-LYL (Homo sapiens, UniProt Q14671 828-1176, N899L;Q903L)
# Method in brief: as §1
# PUM1 PUF domain R3-RPH = PUM1 PUF domain R3-RPH (Homo sapiens, UniProt Q14671 828-1176, C935R;R936P;Q939H)
# Method in brief: as §1
# PUM1 PUF domain R3-RVT = PUM1 PUF domain R3-RVT (Homo sapiens, UniProt Q14671 828-1176, C935R;R936V;Q939T)
# Method in brief: as §1
# PUM1 PUF domain R3-RIR = PUM1 PUF domain R3-RIR (Homo sapiens, UniProt Q14671 828-1176, C935R;R936I;Q939R)
# Method in brief: as §1
# PUM1 PUF domain R4-CNS = PUM1 PUF domain R4-CNS (Homo sapiens, UniProt Q14671 828-1176, N971C;H972N;Q975S)
# Method in brief: as §1
# PUM1 PUF domain R7-RVC = PUM1 PUF domain R7-RVC (Homo sapiens, UniProt Q14671 828-1176, S1079R;N1080V;E1083C)
# Method in brief: as §1
# PUM1 PUF domain R7-GRL = PUM1 PUF domain R7-GRL (Homo sapiens, UniProt Q14671 828-1176, S1079G;N1080R;E1083L)
# Method in brief: as §1
# PUM1 PUF domain R7-GRV = PUM1 PUF domain R7-GRV (Homo sapiens, UniProt Q14671 828-1176, S1079G;N1080R;E1083V)
# Method in brief: as §1
# PUM1 PUF domain R8-HWK = PUM1 PUF domain R8-HWK (Homo sapiens, UniProt Q14671 828-1176, N1122H;Y1123W;Q1126K)
# Method in brief: as §1
# Chain of PUM1 PUF domain R3-RIR (Q14671 828-1176 C935R/R936I/Q939R): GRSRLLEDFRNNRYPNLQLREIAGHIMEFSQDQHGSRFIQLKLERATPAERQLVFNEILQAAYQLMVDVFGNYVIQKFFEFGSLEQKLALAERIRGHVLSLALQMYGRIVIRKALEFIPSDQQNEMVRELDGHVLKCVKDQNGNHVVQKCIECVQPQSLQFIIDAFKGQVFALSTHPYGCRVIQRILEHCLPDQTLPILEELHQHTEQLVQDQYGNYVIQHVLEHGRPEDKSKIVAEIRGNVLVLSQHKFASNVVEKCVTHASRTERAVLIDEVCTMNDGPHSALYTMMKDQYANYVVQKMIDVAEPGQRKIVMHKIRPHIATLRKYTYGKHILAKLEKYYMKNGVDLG
# Chain of PUM1 PUF domain R5-RRW (Q14671 828-1176 C1007R/Q1011W): as the sequence (Q14671 828-1176 C935R/R936I/Q939R) above, with R108C, I109R, R112Q, C180R, Q184W counted along it
# Chain of PUM1 PUF domain R5-QIR (Q14671 828-1176 C1007Q/R1008I/Q1011R): as the sequence (Q14671 828-1176 C935R/R936I/Q939R) above, with R108C, I109R, R112Q, C180Q, R181I, Q184R counted along it
# Chain of PUM1 PUF domain R7-GRL (Q14671 828-1176 S1079G/N1080R/E1083L): as the sequence (Q14671 828-1176 C935R/R936I/Q939R) above, with R108C, I109R, R112Q, S252G, N253R, E256L counted along it
# Chain of PUM1 PUF domain R3-RVT (Q14671 828-1176 C935R/R936V/Q939T): as the sequence (Q14671 828-1176 C935R/R936I/Q939R) above, with I109V, R112T counted along it
# Chain of PUM1 PUF domain R7-RVC (Q14671 828-1176 S1079R/N1080V/E1083C): as the sequence (Q14671 828-1176 C935R/R936I/Q939R) above, with R108C, I109R, R112Q, S252R, N253V, E256C counted along it
# Chain of PUM1 PUF domain R7-GRV (Q14671 828-1176 S1079G/N1080R/E1083V): as the sequence (Q14671 828-1176 C935R/R936I/Q939R) above, with R108C, I109R, R112Q, S252G, N253R, E256V counted along it
# Chain of PUM1 PUF domain R2-LYL (Q14671 828-1176 N899L/Q903L): as the sequence (Q14671 828-1176 C935R/R936I/Q939R) above, with N72L, Q76L, R108C, I109R, R112Q counted along it
# Chain of PUM1 PUF domain R4-CNS (Q14671 828-1176 N971C/H972N/Q975S): as the sequence (Q14671 828-1176 C935R/R936I/Q939R) above, with R108C, I109R, R112Q, N144C, H145N, Q148S counted along it
# Chain of PUM1 PUF domain R8-HWK (Q14671 828-1176 N1122H/Y1123W/Q1126K): as the sequence (Q14671 828-1176 C935R/R936I/Q939R) above, with R108C, I109R, R112Q, N295H, Y296W, Q299K counted along it
# Chain of PUM1 PUF domain R3-RPH (Q14671 828-1176 C935R/R936P/Q939H): as the sequence (Q14671 828-1176 C935R/R936I/Q939R) above, with I109P, R112H counted along it
sequence,measurement,setting,value
GGCUAGAACUAGUGGAUCCCCCGGCGCCCGGCGGCUCGAGCCCGGGUAAGUGUUAAUAGUCUGCAUGCCGCCGGGCGCCAUGCCUGCAGGUCGACUCUAGAAAACAUG,binding signal,PUM1 PUF domain R5-RRW,3.67 log2 enrichment (interaction score)
same,binding signal,PUM1 PUF domain R5-QIR,1.95 log2 enrichment (interaction score)
GGCUAGAACUAGUGGAUCCCCCGGCGCCCGGCGGCUCGAGCCCGGGUAAGUGUAAAAAGUCUGCAUGCCGCCGGGCGCCAUGCCUGCAGGUCGACUCUAGAAAACAUG,binding signal,PUM1 PUF domain R2-LYL,3.33 log2 enrichment (interaction score)
GGCUAGAACUAGUGGAUCCCCCGGCGCCCGGCGGCUCGAGCCCGGGUAAGUGUAAUUAGUCUGCAUGCCGCCGGGCGCCAUGCCUGCAGGUCGACUCUAGAAAACAUG,binding signal,PUM1 PUF domain R3-RPH,3.26 log2 enrichment (interaction score)
same,binding signal,PUM1 PUF domain R3-RVT,2.47 log2 enrichment (interaction score)
same,binding signal,PUM1 PUF domain R3-RIR,4.33 log2 enrichment (interaction score)
GGCUAGAACUAGUGGAUCCCCCGGCGCCCGGCGGCUCGAGCCCGGGUAAGUGUAUAUAGUCUGCAUGCCGCCGGGCGCCAUGCCUGCAGGUCGACUCUAGAAAACAUG,binding signal,PUM1 PUF domain R4-CNS,3.64 log2 enrichment (interaction score)
GGCUAGAACUAGUGGAUCCCCCGGCGCCCGGCGGCUCGAGCCCGGGUAAGUUUAAAUAGUCUGCAUGCCGCCGGGCGCCAUGCCUGCAGGUCGACUCUAGAAAACAUG,binding signal,PUM1 PUF domain R7-RVC,2.88 log2 enrichment (interaction score)
same,binding signal,PUM1 PUF domain R7-GRL,2.75 log2 enrichment (interaction score)
same,binding signal,PUM1 PUF domain R7-GRV,2.62 log2 enrichment (interaction score)
GGCUAGAACUAGUGGAUCCCCCGGCGCCCGGCGGCUCGAGCCCGGGUAAGGGUAAAUAGUCUGCAUGCCGCCGGGCGCCAUGCCUGCAGGUCGACUCUAGAAAACAUG,binding signal,PUM1 PUF domain R8-HWK,2.46 log2 enrichment (interaction score)
GGCUAGAACUAGUGGAUCCCCCGGCGCCCGGCGGCUCGAGCCCGGGUAAGUGUAAGUAGUCUGCAUGCCGCCGGGCGCCAUGCCUGCAGGUCGACUCUAGAAAACAUG,binding signal,PUM1 PUF domain R3-RIR,5.02 log2 enrichment (interaction score)
GGCUAGAACUAGUGGAUCCCCCGGCGCCCGGCGGCUCGAGCCCGGGUAAGUGUGAAUAGUCUGCAUGCCGCCGGGCGCCAUGCCUGCAGGUCGACUCUAGAAAACAUG,binding signal,PUM1 PUF domain R5-RRW,0.3 log2 enrichment (interaction score)

# Reference: publication PMC8384837, “Expanding the binding specificity for RNA recognition by a PUF domain”
